Screens deposited in PubChem by National Center for Advancing Translational Sciences (NCATS).
IL1B secr inh: inflammasome signaling inhibition, IL-1 beta readout. THP-1 LPS/ATP IL-1B secretion, AlphaLISA, 16 h; stronger effect = lower value. activity change, % at 57.5 µM. AID 743279. 4.7% of 360,000 active; in the data active means activity change below about -50%; inconclusive means mostly about -30% to -49%; further: on the % scale 0 is the no-effect control and ±100 the full control effect
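Secreted IL-1B measured by AlphaLISA bead assay after 16 h compound exposure of THP-1 cells; compounds (final up to 57.5 uM) added 1 h before LPS (250 ng/mL) and ATP (1.25 mM) stimulation; lower signal means less secretion.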
DT40 TDP1 CPT: DT40-hTDP1 cell growth loss with CPT; chicken DT40 Tdp1-/-;hTDP1 cells + 20 nM CPT, ATP luminescence, 48 h; Potency, µM (titrated, usually from 46.2 µM), for inactives: top-dose activity change, negative = growth inhibition, hits mostly inhibitors; 12% of 420,000 active; AID 686979; further: potency means the concentration at half of the fitted maximal effect; on the % scale 0 is the no-effect control and ±100 the full control effect; nearly all actives have a fitted effect of over 55% in size
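Cell growth measured by CellTiter-Glo luminescence after a minimum 48 h, 37 C compound exposure with 20 nM CPT in Tdp1-knockout DT40 cells stably expressing hTDP1, seeded 400/well; qHTS titration format.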
TDP1 block: inhibitors of human tyrosyl-DNA phosphodiesterase TDP1; Q9NUW8; recombinant TDP1, AlphaScreen DNA substrate cleavage; Potency, µM (series often up to 130 µM), for inactives: at the top dose activity change, negative = inhibition, hits mostly inhibitors; 0.28% of 350,000 active; AID 485290; further: potency means the concentration at half of the fitted maximal effect; on the % scale 0 is the no-effect control and ±100 the full control effect; nearly all actives have a fitted effect of over 40% in size
Target sequence (Q9NUW8 whole entry, looked up): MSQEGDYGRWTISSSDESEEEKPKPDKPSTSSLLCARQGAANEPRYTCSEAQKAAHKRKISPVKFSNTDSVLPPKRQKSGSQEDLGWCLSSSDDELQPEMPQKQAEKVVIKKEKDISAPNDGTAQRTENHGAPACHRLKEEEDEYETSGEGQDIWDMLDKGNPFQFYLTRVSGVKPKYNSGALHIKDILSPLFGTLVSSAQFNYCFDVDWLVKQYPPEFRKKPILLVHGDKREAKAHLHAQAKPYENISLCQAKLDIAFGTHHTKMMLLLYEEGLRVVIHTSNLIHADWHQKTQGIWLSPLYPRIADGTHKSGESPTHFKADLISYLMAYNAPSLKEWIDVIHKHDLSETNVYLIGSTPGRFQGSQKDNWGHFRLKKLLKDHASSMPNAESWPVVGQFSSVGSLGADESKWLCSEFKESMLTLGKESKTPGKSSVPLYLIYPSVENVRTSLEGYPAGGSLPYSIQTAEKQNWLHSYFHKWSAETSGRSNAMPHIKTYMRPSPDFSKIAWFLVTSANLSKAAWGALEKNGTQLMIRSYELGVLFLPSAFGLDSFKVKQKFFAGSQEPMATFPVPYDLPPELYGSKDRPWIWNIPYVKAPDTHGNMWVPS
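Here, a 5' biotin and 3' phosphotyrosine-FITC DNA oligonucleotide reports Tdp1 activity: intact substrate bridges AlphaScreen beads, while cleavage leaves a 3' phosphate and drops signal. All incubations at room temperature.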
TDP1 cell noCPT: qHTS for Inhibitors of human tyrosyl-DNA phosphodiesterase 1 (TDP1): qHTS in cells in absence of CPT; DT40 Tdp1-/- hTDP1 cells, no CPT, ATP luminescence, 48 h; Potency, µM (series often up to 46.2 µM), for the others: at the top dose activity change, negative = growth inhibition, hits mostly inhibitors; 15% of 420,000 active; further: potency means the concentration at half of the fitted maximal effect; on the % scale 0 is the no-effect control and ±100 the full control effect; nearly all actives have a fitted effect of over 55% in size
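DT40 Tdp1-/-;hTDP1 cells, no CPT (DMSO vehicle only), 400 cells/well; compounds pin-transferred; ≥48 hr, 37 °C; CellTiter-Glo 30 min RT dark, luminescence read.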
HepG2 tox: kills HepG2 cells in TGF-b inhibitor counter-screen | 0.76% of 410,000 active | HepG2 CAGA-GFP viability, ATP luminescence, 18 h | Potency, µM (highest dose often 46.1 µM), for inactives: top-dose activity change, negative = cytotoxicity, actives largely listed as cytotoxic; further: potency means the concentration at half of the fitted maximal effect
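CellTiter-Glo luminescence gave cytotoxicity after 18 hours at 37 degrees C. The cells were HepG2 CAGA-GFP in 1% FBS DMEM, stimulated with 500 pg/mL TGF-beta after compound addition. %Activity was normalised to no-cell wells (complete cell-killing) and DMSO (no toxicity), and curves were fitted and classified.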
TGFb SMAD3 inh: TGF-b pathway inhibition. HepG2 CAGA-GFP TGF-b/SMAD3 reporter, GFP fluorescence, 18 h; TGF-beta stimulated, 500 pg/mL final. Potency, µM (doses to about 46.1 µM), without a hit: at the highest dose activity, negative = inhibition, actives largely listed as inhibitors. 1.2% of 410,000 active. AID 588855; further: potency means the concentration at half of the fitted maximal effect; on the % scale 0 is the no-effect control and ±100 the full control effect; nearly all actives have a fitted effect of over 65% in size
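Inhibition of TGF-beta-driven CAGA-GFP reporter expression in HEPG2 cells is measured by cellular GFP fluorescence after 18 h stimulation with 500 pg/mL recombinant TGF-beta in 1% FBS medium at 37 degrees C.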
Starred values were filed as active, the others as inactive; [ ] = another dose, or the depositor's remark. Shown are actives, neighbours in structure and some others; about 18% of the full set was active somewhere. Unless noted, the call rests on the fitted dose curve; in most records, active means well fitted curve in the direction sought with a large enough effect; inconclusive means small, poorly fitted or top-dose-only effect, or another doubt; inactive means no such curve, though single readings can be large; an effect the other way counts as inactive or inconclusive.

How did O=C(c1ccccc1)N1CCN(CCc2ccccn2)CC1 do in these assays?
IL1B secr inh: -2; DT40 TDP1 CPT: -7%; TDP1 block: -7%; TDP1 cell noCPT: -21%; HepG2 tox: 1%; TGFb SMAD3 inh: 1%

What do the screens show for `COc1ccc(N(CC(=O)NCCSc2ccccn2)S(=O)(=O)c2ccccc2)cc1OC`?
IL1B secr inh: 29; DT40 TDP1 CPT: -13%; TDP1 block: 3%[0.0935 µM]; TDP1 cell noCPT: inconclusive; HepG2 tox: 2%; TGFb SMAD3 inh: 11%

What do the screens show for `C=CC(COCc1ccccc1)N(Cc1ccc(OC)cc1)S(=O)(=O)c1ccccc1Br` (stereo not given)?
IL1B secr inh: 24; DT40 TDP1 CPT: inconclusive; TDP1 block: -3%; TDP1 cell noCPT: inconclusive; HepG2 tox: -36%; TGFb SMAD3 inh: inconclusive

Results for COc1ccccc1NC(=O)C(=O)NCC(c1ccco1)N1CCc2ccccc21 (stereo not given) ?
IL1B secr inh: -8; DT40 TDP1 CPT: inconclusive; TDP1 block: 7%[0.505 µM]; TDP1 cell noCPT: inconclusive; HepG2 tox: 14%; TGFb SMAD3 inh: 9%

Results for CCOc1ccc(N2C(=O)/C(=C/c3cc(OC)c(OC)c(OC)c3)N(CC(=O)OC)C2=S)cc1 ?
IL1B secr inh: -90*; DT40 TDP1 CPT: inconclusive; TDP1 block: 4%; TDP1 cell noCPT: 18µM*; HepG2 tox: -29%; TGFb SMAD3 inh: -2%

How did CC(=O)c1ccc(C(=O)N2CCC(n3nccc3NC(=O)C3CC3)CC2)cc1 do in these assays?
IL1B secr inh: 6; DT40 TDP1 CPT: 4%; TDP1 block: 1%; TDP1 cell noCPT: -117%; HepG2 tox: 4%; TGFb SMAD3 inh: -18%

How did CCCCCN(C(=O)CCC(=O)OCCOc1cccc(Cl)c1)c1c(N)n(CCCC)c(=O)[nH]c1=O do in these assays?
IL1B secr inh: -7; DT40 TDP1 CPT: inconclusive; TDP1 block: 6%; TDP1 cell noCPT: 13µM*; HepG2 tox: -4%; TGFb SMAD3 inh: 4%

How did O=C1c2ccccc2C(=O)N1CCCCN(C(=O)c1cccc([N+](=O)[O-])c1)c1ccc(Cl)cc1 do in these assays?
IL1B secr inh: -8; DT40 TDP1 CPT: 21µM*; TDP1 block: 6%; TDP1 cell noCPT: 16µM*; HepG2 tox: -2%; TGFb SMAD3 inh: 19%

How did CC(C)Cc1nn2c(=O)cc(COC(=O)c3cccc(NC(=O)CCc4ccccc4)c3)nc2s1 do in these assays?
DT40 TDP1 CPT: -18%; TDP1 block: 6%; TDP1 cell noCPT: -9%; HepG2 tox: 8%; TGFb SMAD3 inh: -9%

What do the screens show for `CCC(CC)C(=O)Nc1ccc(C(=O)OCc2cc(=O)n3nc(C4CC4)sc3n2)cc1`?
DT40 TDP1 CPT: -27%; TDP1 block: 1%; TDP1 cell noCPT: inconclusive; HepG2 tox: -13%; TGFb SMAD3 inh: -14%

Results for O=C(Nc1nc(-c2cccs2)c(-c2cccs2)s1)C1CCCC1 ?
IL1B secr inh: 0; DT40 TDP1 CPT: 16µM*; TDP1 block: -1%; TDP1 cell noCPT: 15µM*; HepG2 tox: -7%; TGFb SMAD3 inh: inconclusive

How did COc1ccccc1NC(=O)CN1C(=O)C(c2ccc(F)cc2)=NC12CCCCC2 do in these assays?
DT40 TDP1 CPT: inconclusive; TDP1 block: 5%; TDP1 cell noCPT: 23µM*; HepG2 tox: -30%

What do the screens show for `C#CCCCO/N=C1/[C@H]2O[C@@H]2[C@@H](O)[C@H]2[C@H]1CCn1c(=O)n(C)c(=O)n12`?
TDP1 block: 7%[21 µM]

How did O=C(CCN1C(=O)c2ccccc2C1=O)c1ccccc1 do in these assays?
IL1B secr inh: -15; DT40 TDP1 CPT: 1%; TDP1 cell noCPT: -20%; HepG2 tox: 8%; TGFb SMAD3 inh: inconclusive

Results for COc1ccccc1C(=O)NCC(c1ccco1)N1CCc2ccccc21 (stereo not given) ?
IL1B secr inh: 1; DT40 TDP1 CPT: 15µM*; TDP1 block: 3%[0.505 µM]; TDP1 cell noCPT: 23µM*; HepG2 tox: -10%; TGFb SMAD3 inh: -14%

Results for Cc1cccc(N2CCN(C(=O)C3CCN(C(=O)c4cc5sccc5n4C)CC3)CC2C)c1 (stereo not given) ?
DT40 TDP1 CPT: 13µM*; TDP1 block: 2%; TDP1 cell noCPT: 5.2µM*; HepG2 tox: -32%; TGFb SMAD3 inh: inconclusive

What do the screens show for `O=C(/C=C/c1ccc(F)cc1)Nc1cc(S(=O)(=O)N2CCOCC2)ccc1N1CCCC1`?
IL1B secr inh: -22; DT40 TDP1 CPT: -20%; TDP1 block: 5%; TDP1 cell noCPT: inconclusive; HepG2 tox: 12%; TGFb SMAD3 inh: -1%

Results for COc1cc(N=Nc2c(O)c3ccccc3[nH]c2=O)c(OC)cc1N=Nc1ccccc1 ?
IL1B secr inh: 24; DT40 TDP1 CPT: inconclusive; TDP1 block: 9%; TDP1 cell noCPT: 13µM*; HepG2 tox: 7%; TGFb SMAD3 inh: 9%

What do the screens show for `Cc1ccc(NC(=O)CSc2nc3c(sc4ccccc43)c(=O)n2CCCC(=O)NC2CCCC2)cc1C`?
DT40 TDP1 CPT: -4%; TDP1 block: 2%; TDP1 cell noCPT: 13%; HepG2 tox: -5%; TGFb SMAD3 inh: -6%

What do the screens show for `O=C1C2C3C=CC(C3=C3CCCCC3)C2C(=O)N1c1ccccc1` (stereo not given)?
IL1B secr inh: -17; DT40 TDP1 CPT: inconclusive; TDP1 block: 2%; TDP1 cell noCPT: 13µM*; HepG2 tox: 6%; TGFb SMAD3 inh: 9%

Results for Cc1cccc(CN(CC(=O)N/N=C/c2cccs2)S(=O)(=O)c2ccc(Cl)cc2)c1 ?
IL1B secr inh: -11; DT40 TDP1 CPT: inconclusive; TDP1 block: 1%; TDP1 cell noCPT: 29µM*; HepG2 tox: 0%; TGFb SMAD3 inh: inconclusive

What do the screens show for `COc1ccc(CNC(=O)Cc2csc(NC(=O)Nc3ccccc3OC)n2)cc1`?
IL1B secr inh: inconclusive; DT40 TDP1 CPT: inconclusive; TDP1 block: 0%[0.505 µM]; TDP1 cell noCPT: 15µM*; HepG2 tox: -19%; TGFb SMAD3 inh: -19%

How did COc1cccc(C(=O)NC2=NC(c3ccccc3F)CC(=O)N2)c1 (stereo not given) do in these assays?
DT40 TDP1 CPT: 0%; TDP1 block: 3%; TDP1 cell noCPT: -7%; HepG2 tox: 0%; TGFb SMAD3 inh: -1%

What do the screens show for `CCOC(=O)c1ccccc1NC(=O)CN(c1ccccc1)S(=O)(=O)c1ccc(OCC)cc1`?
DT40 TDP1 CPT: 23µM*; TDP1 cell noCPT: 15µM*; HepG2 tox: -4%; TGFb SMAD3 inh: 5%

Results for CC1CCC(NCCNC(=O)c2ccco2)CC1 (stereo not given) ?
IL1B secr inh: -7; DT40 TDP1 CPT: 17%; TDP1 block: -8%; TDP1 cell noCPT: 12%; HepG2 tox: 4%; TGFb SMAD3 inh: -17%
